PubChem BioAssay AID1159580 (chemical genetic matrix, 2015)
Values joined by “and” are separate entries in the source; they are usually repeats but may differ in a detail not shown here. Equal values may be shown once. The campaign covered roughly 5,500 compounds. About 2,000 (36%) were called active. Inconclusive results (about 18%) are left out. Rule as the data show it: active = normalized growth mostly below about 0.91 (no sharp cut-off); inconclusive = no clear call, values can overlap the other calls; inactive = mostly above about 0.92. This is one part of the list.

Assay: chemical genetic growth profiling, strain panel (AID 1159580);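 also: tested at 20 µM; growth read once vehicle control cultures reached saturation at 30 °C; 1 = growth at the plate median or of vehicle wells; lower values mean less growth of the strain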
Conditions: growth OD
[1] = S. cerevisiae deletion strains, locus YBR021W, strain FUR4, stronger effect = lower value
[2] = S. cerevisiae deletion strains, locus YBR229C, strain ROT2, stronger effect = lower value
[3] = S. cerevisiae deletion strains, locus YCL029C, strain bik1, stronger effect = lower value
[4] = S. cerevisiae deletion strains, locus YDL035C, strain GPR1, stronger effect = lower value
[5] = S. cerevisiae deletion strains, locus YDL074C, strain BRE1, stronger effect = lower value
[6] = S. cerevisiae deletion strains, locus YDL101C, strain DUN1, stronger effect = lower value
[7] = S. cerevisiae deletion strains, locus YDL185W, strain tfp1, stronger effect = lower value
[8] = S. cerevisiae deletion strains, locus YDL192W, strain arf1, stronger effect = lower value
[9] = S. cerevisiae deletion strains, locus YDR101C, strain arx1, stronger effect = lower value
[10] = S. cerevisiae deletion strains, locus YDR162C, strain NBP2, stronger effect = lower value
[11] = S. cerevisiae deletion strains, locus YDR318W, strain mcm21, stronger effect = lower value
[12] = S. cerevisiae deletion strains, locus YDR388W, stronger effect = lower value
[13] = S. cerevisiae deletion strains, locus YDR502C, strain sam2, stronger effect = lower value
[14] = S. cerevisiae deletion strains, locus YER110C, stronger effect = lower value
[15] = S. cerevisiae deletion strains, locus YER155C, strain BEM2, stronger effect = lower value
[16] = S. cerevisiae deletion strains, locus YER167W, strain BCK2, stronger effect = lower value
[17] = S. cerevisiae deletion strains, locus YGL078C, strain dbp3, stronger effect = lower value
[18] = S. cerevisiae deletion strains, locus YGL086W, strain mad1, stronger effect = lower value
[19] = S. cerevisiae deletion strains, locus YGL248W, strain PDE1, stronger effect = lower value
[20] = S. cerevisiae deletion strains, locus YGR078C, strain PAC10, stronger effect = lower value
[21] = S. cerevisiae deletion strains, locus YGR135W, strain pre9, stronger effect = lower value
[22] = S. cerevisiae deletion strains, locus YGR252W, strain gcn5, stronger effect = lower value
[23] = S. cerevisiae deletion strains, locus YHR030C, strain SLT2, stronger effect = lower value
[24] = S. cerevisiae deletion strains, locus YHR079C, strain IRE1 (second series), stronger effect = lower value
[25] = S. cerevisiae deletion strains, locus YHR094C, strain hxt1, stronger effect = lower value
[26] = S. cerevisiae deletion strains, locus YHR129C, strain ARP1, stronger effect = lower value
[27] = S. cerevisiae deletion strains, locus YHR200W, strain rpn10, stronger effect = lower value
[28] = S. cerevisiae deletion strains, locus YIL066C, strain RNR3, stronger effect = lower value
[29] = S. cerevisiae deletion strains, locus YIL073C, strain SPO22, stronger effect = lower value
[30] = S. cerevisiae deletion strains, locus YIL125W, strain kgd1, stronger effect = lower value
[31] = S. cerevisiae deletion strains, locus YIR030C, strain dcg1, stronger effect = lower value
[32] = S. cerevisiae deletion strains, locus YJL095W, strain BCK1, stronger effect = lower value
[33] = S. cerevisiae deletion strains, locus YJL134W, strain LCB3, stronger effect = lower value
[34] = S. cerevisiae deletion strains, locus YJL168C, strain set2, stronger effect = lower value
[35] = S. cerevisiae deletion strains, locus YJL187C, strain SWE1 (second series), stronger effect = lower value
[36] = S. cerevisiae deletion strains, locus YKL009W, strain mrt4, stronger effect = lower value
[37] = S. cerevisiae deletion strains, locus YKL068W, stronger effect = lower value
[38] = S. cerevisiae deletion strains, locus YKL085W, strain MDH1 (second series), stronger effect = lower value
[39] = S. cerevisiae deletion strains, locus YKL085W, strain MDH1, stronger effect = lower value
[40] = S. cerevisiae deletion strains, locus YKR001C, strain vps1, stronger effect = lower value
[41] = S. cerevisiae deletion strains, locus YLR039C, strain RIC1, stronger effect = lower value
[42] = S. cerevisiae deletion strains, locus YLR058C, strain SHM2, stronger effect = lower value
[43] = S. cerevisiae deletion strains, locus YLR102C, strain apc9, stronger effect = lower value
[44] = S. cerevisiae deletion strains, locus YLR262C, strain YPT6, stronger effect = lower value
[45] = S. cerevisiae deletion strains, locus YLR268W, strain sec22, stronger effect = lower value
[46] = S. cerevisiae deletion strains, locus YLR371W, strain rom2, stronger effect = lower value
[47] = S. cerevisiae deletion strains, locus YLR418C, strain cdc73, stronger effect = lower value
[48] = S. cerevisiae deletion strains, locus YML016C, strain PPZ1, stronger effect = lower value
[49] = S. cerevisiae deletion strains, locus YML032C, strain rad52, stronger effect = lower value
[50] = S. cerevisiae deletion strains, locus YML124C, strain tub3, stronger effect = lower value
[51] = S. cerevisiae deletion strains, locus YMR078C, strain ctf18, stronger effect = lower value
[52] = S. cerevisiae deletion strains, locus YMR223W, strain ubp8, stronger effect = lower value
[53] = S. cerevisiae deletion strains, locus YMR307W, strain GAS1, stronger effect = lower value
[54] = S. cerevisiae deletion strains, locus YNL067W, strain RPL9B, stronger effect = lower value
[55] = S. cerevisiae deletion strains, locus YNL153C, strain GIM3, stronger effect = lower value
[56] = S. cerevisiae deletion strains, locus YNL233W, strain BNI4, stronger effect = lower value
[57] = S. cerevisiae deletion strains, locus YNL250W, strain rad50, stronger effect = lower value
[58] = S. cerevisiae deletion strains, locus YNL271C, strain bni1, stronger effect = lower value
[59] = S. cerevisiae deletion strains, locus YNL298W, strain CLA4, stronger effect = lower value
[60] = S. cerevisiae deletion strains, locus YNL307C, strain MCK1, stronger effect = lower value
[61] = S. cerevisiae deletion strains, locus YNR052C, strain pop2, stronger effect = lower value
[62] = S. cerevisiae deletion strains, locus YOL012C, strain htz1
[63] = S. cerevisiae deletion strains, locus YOL147C, strain pex11, stronger effect = lower value
[64] = S. cerevisiae deletion strains, locus YOR061W, strain CKA2, stronger effect = lower value
[65] = S. cerevisiae deletion strains, locus YOR069W, strain VPS5, stronger effect = lower value
[66] = S. cerevisiae deletion strains, locus YOR136W, strain idh2, stronger effect = lower value
[67] = S. cerevisiae deletion strains, locus YOR144C, strain elg1, stronger effect = lower value
[68] = S. cerevisiae deletion strains, locus YOR184W, strain ser1, stronger effect = lower value
[69] = S. cerevisiae deletion strains, locus YOR316C, strain cot1, stronger effect = lower value
[70] = S. cerevisiae deletion strains, locus YPL241C, strain CIN2, stronger effect = lower value
[71] = S. cerevisiae deletion strains, locus YPR119W, strain clb2, stronger effect = lower value
[72] = S. cerevisiae deletion strains, locus YPR141C, strain kar3, stronger effect = lower value
[73] = S. cerevisiae deletion strains, locus YPR163C, strain tif3, stronger effect = lower value
[74] = S. cerevisiae deletion strains, locus YPR167C, strain met16, stronger effect = lower value
[75] = S. cerevisiae deletion strains, strain wtn01, stronger effect = lower value

Measured: normalized growth

CO[C@H]1[C@H](O)[C@@H](O[C@H]2CC[C@]3(C=O)C4CC[C@]5(C)[C@@H](C6=CC(=O)OC6)CC[C@]5(O)C4CC[C@@H]3C2)O[C@@H](C)[C@@H]1O (some centres not stated)
inactive: S. cerevisiae deletion strains, locus YAL013W, strain DEP1, stronger effect = lower value 0.982 | [1] 1.01 | [2] 0.959 | [3] 0.993 | [4] 0.986 | [5] 1.01 | [6] 0.973 | S. cerevisiae deletion strains, locus YDL134C, strain PPH21, stronger effect = lower value 0.986 | [7] 0.989 | [8] 0.99 | [9] 1 | S. cerevisiae deletion strains, locus YDR150W, strain NUM1, stronger effect = lower value 0.966 | [10] 0.978 | [11] 1.01 | [12] 0.999 | [13] 0.992 | S. cerevisiae deletion strains, locus YEL061C, strain CIN8, stronger effect = lower value 0.984 | [14] 0.973 | [15] 0.997 | [16] 0.995 | [17] 0.986 | [18] 0.989 | [19] 0.973 | [20] 1 | [21] 1 | S. cerevisiae deletion strains, locus YGR229C, strain SMI1, stronger effect = lower value 0.996 | [22] 0.999 | [23] 0.987 and 0.975 | [24] 0.99 | S. cerevisiae deletion strains, locus YHR079C, strain IRE1, stronger effect = lower value 0.965 | [25] 0.988 | [26] 0.996 | [27] 0.999 | [28] 0.968 | [29] 0.994 | [30] 0.98 | [31] 0.982 | [32] 1.04 and 0.973 | [33] 0.981 | [34] 0.992 | [35] 0.99 | S. cerevisiae deletion strains, locus YJR043C, strain POL32, stronger effect = lower value 1.01 | S. cerevisiae deletion strains, locus YJR066W, strain TOR1, stronger effect = lower value 0.972 | S. cerevisiae deletion strains, locus YJR075W, strain HOC1, stronger effect = lower value 0.998 | [36] 0.943 | [37] 0.994 | [38] 0.98 | [39] 0.98 | S. cerevisiae deletion strains, locus YKL190W, strain CNB1, stronger effect = lower value 0.991 | [40] 0.993 | [41] 0.969 | [42] 0.965 | [43] 0.994 | S. cerevisiae deletion strains, locus YLR113W, strain HOG1, stronger effect = lower value 0.975 | [44] 0.972 | [45] 1.05 | S. cerevisiae deletion strains, locus YLR330W, strain CHS5, stronger effect = lower value 0.982 | S. cerevisiae deletion strains, locus YLR342W, strain FKS1 (second series), stronger effect = lower value 0.998 | [46] 0.979 | [47] 1 | [48] 0.987 | [49] 1.01 | [50] 0.989 | [51] 0.993 | [52] 0.977 | S. cerevisiae deletion strains, locus YMR263W, strain SAP30, stronger effect = lower value 0.987 | [53] 0.981 | [54] 1.01 | S. cerevisiae deletion strains, locus YNL128W, strain TEP1, stronger effect = lower value 0.969 | [55] 0.994 | S. cerevisiae deletion strains, locus YNL183C, strain NPR1, stronger effect = lower value 0.903 | [56] 0.999 | [57] 0.969 | [58] 1 | [59] 0.992 | [60] 0.993 | S. cerevisiae deletion strains, locus YNL322C, strain KRE1, stronger effect = lower value 0.989 | [61] 1.01 | S. cerevisiae deletion strains, locus YOL006C, strain TOP1, stronger effect = lower value 1.01 | [62] 0.939 | [63] 0.998 | [64] 0.968 | [65] 0.988 | [66] 0.986 | [67] 0.998 | [68] 0.981 | S. cerevisiae deletion strains, locus YOR231W, strain MKK1, stronger effect = lower value 0.957 | [69] 0.985 | S. cerevisiae deletion strains, locus YPL055C, strain LGE1, stronger effect = lower value 0.979 | [70] 0.992 | S. cerevisiae deletion strains, locus YPL256C, strain CLN2, stronger effect = lower value 0.948 | [71] 0.989 | [72] 0.983 | [73] 1 | [74] 0.992 | [75] 0.996 | S. cerevisiae strains, strain wild type, stronger effect = lower value 0.978

CC12CCC3C(CCC4(O)CC(O)CCC34/C=N/NC(N)=O)C1(O)CCC2C1=CC(=O)OC1 (configuration not stated)
inactive: [1] 1.05 | [2] 1.02 | [3] 0.999 | [4] 1.05 | [5] 1.05 | [6] 1.01 | [7] 0.998 | [8] 1.01 | [9] 1.01 | [10] 1.02 | [11] 0.985 | [12] 0.985 | [13] 0.974 | [14] 0.963 | [15] 1 | [16] 1.02 | [17] 0.983 | [18] 0.991 | [19] 1 | [20] 0.991 | [21] 0.957 | [22] 0.98 | [23] 1.01 | [24] 0.988 | [25] 0.979 | [26] 1.01 | [27] 0.994 | [28] 1.04 | [29] 1.01 | [30] 0.992 | [31] 0.994 | [32] 1 | [33] 1.01 | [34] 0.991 | [35] 0.999 | [36] 1.03 | [37] 0.987 | [38] 0.994 | [39] 0.994 | [40] 0.996 | [41] 1.06 | [42] 1.02 | [43] 0.985 | [44] 1.05 | [45] 1.02 | [46] 0.994 | [47] 0.975 | [48] 1.02 | [49] 1 | [50] 0.986 | [51] 0.981 | [52] 0.975 | [53] 1.08 | [54] 0.986 | [55] 0.991 | [56] 0.987 | [57] 0.985 | [58] 0.994 | [59] 0.983 | [60] 0.986 | [61] 0.98 | [62] 1.29 | [63] 0.986 | [64] 1.04 | [65] 1 | [66] 0.98 | [67] 0.989 | [68] 1.03 | [69] 0.987 | [70] 1.01 | [71] 0.983 | [72] 0.994 | [73] 0.989 | [74] 0.978 | [75] 1.01
